# According to PubChem BioAssay (Tox21):
# Results filed as inconclusive are left out. A number with no mark means an inactive call. Active and inactive are the calls of the source. The call rests on the fitted dose curve; in most records, active means well fitted activation curve with a large enough effect in the repeat runs; inconclusive means weak or mixed curves; inactive means flat fitted curve, though single readings scatter.
# Experiment: A CellTox Green Cytotoxicity Assay to monitor cytotoxicity in HEK293 cells - 24 hour (AID 1224875); further: nearly all actives have a fitted effect of over 45% in size
# Details: CellTox Green fluorescence; series mostly up to 76.8 µM; activity change: at the top concentration
# Description: National Center for Advancing Translational Sciences [NCATS]
# NIH Chemical Genomics Center [NCGC]
# U.S. Environmental Protection Agency [EPA]
# National Institutes of Environmental Health Sciences [NIEHS]
# National Toxicology Program [NTP]
# Cell-based models are critical for drug discovery. Determining the natural cytotoxic effects resulting from test compounds is an essential research activity. A CellTox Green Cytotoxicity Assay to monitor cytotoxicity in real time of continues cell culture during 40 hours of the compound treatment was used to screen Tox21 10K library compounds in Hek293 cells. CellTox Green Cytotoxicity Assay is a nonlytic, homogeneous, biofluorescent method to measure cytotoxicity in cell culture after experimental manipulation. The assay system uses a proprietary asymmetric cyanine dye that is excluded from viable cells but preferentially stains the dead cell's DNA. […] Viable cells produce no appreciable increases in fluorescence. Therefore, the fluorescence signal produced by the binding interaction with dead cell DNA is proportional to cytotoxicity.
# The mixture of Hek293 cell suspension and reagents were dispensed at 600cells/6 ul/well in 1536-well tissue culture treated black solid bottom plates using a Multidrop dispenser. After the assay plates were incubated at a 37 C/5% CO2 incubator for 5 hours, 23 nL of compounds dissolved in DMSO, positive and negative controls was transferred to the assay plate by a pintool work station. The plates were incubated at 37 C for 40 hours. The fluorescence intensity were measured at 0h, 8h, 16h, 24h, 32h and 40h time points using ViewLux plate reader during compound treatment.
# On the % scale 0 is the no-effect control and ±100 the full control effect; potency means the concentration at half of the fitted maximal effect.
SMILES,activity change,Potency
C[C@@H]1C[C@H]2[C@@H]3CCC4=CC(=O)C=C[C@]4(C)[C@@]3(F)[C@@H](O)C[C@]2(C)[C@@]1(O)C(=O)COC(=O)c1ccncc1,"-3.64% [at 35.3 µM, hits give high values]",–
O=CC1CC=CCC1 (stereo not given),-1.29%,–
COc1ccnc(CS(=O)c2nc3ccc(OC(F)F)cc3[nH]2)c1OC (stereo not given),"-29.4% [at 35.3 µM, hits give high values]",–
COc1cccc(N(C)C(=S)Oc2ccc3c(c2)CCCC3)n1,"0.373% [at 35.3 µM, hits give high values]",–
CC(C)(COC(=O)c1ccccc1)COC(=O)c1ccccc1,-0.523%,–
COc1ccc2cccc(CCNC(C)=O)c2c1,"2.52% [at 35.3 µM, hits give high values]",–
C[C@@H]1C[C@H]2O[C@@]3(O[C@@H]2C(C)(C)O)[C@H](O)[C@@]2(C)[C@@H]4CC[C@H]5C(C)(C)[C@@H](O[C@@H]6OC[C@@H](O)[C@H](O)[C@H]6O)CC[C@@]56C[C@@]46CC[C@]2(C)[C@@H]13,"16.5% [at 35.3 µM, hits give high values]",–
Cc1ccc(N=Nc2c(O)c(C(=O)O)cc3ccccc23)c(S(=O)(=O)O)c1,"-14.1% [at 35.3 µM, hits give high values]",–
O=C(O)c1ccc(-n2nc(-c3ccccc3O)nc2-c2ccccc2O)cc1,"-7.39% [at 35.3 µM, hits give high values]",–
CC(C)(C)OCC1CO1 (stereo not given),-3.79%,–
CCOC(=O)c1cccnc1,"-0.0337% [at 35.3 µM, hits give high values]",–
Cc1ccccc1S(=O)(=O)O,4.28%,–
CN1CCC(N(Cc2cccs2)c2ccccc2)CC1,–,19 µM (active)
Cc1ccc(C(C)OC(=O)C2(C)CCC(C(=O)O)C2(C)C)cc1 (stereo not given),"-19.4% [at 35.3 µM, hits give high values]",–
Cc1ccc(C(=O)Oc2ccc(C(O)CNC(C)(C)C)cc2OC(=O)c2ccc(C)cc2)cc1 (stereo not given),–,23.9 µM (active)
C=C1C(=C/C=C2\CCC[C@]3(C)[C@@H]([C@H](C)/C=C/[C@@H](O)C4CC4)CC[C@@H]23)C[C@@H](O)C[C@@H]1O,"-1.5% [at 35.3 µM, hits give high values]",–
CCN(CC)c1ccc2c(-c3ccccc3C(=O)O)c3ccc(=[N+](CC)CC)cc-3oc2c1,–,24.5 µM (active)
CCCCCCCCCCCCCCOS(=O)(=O)O,–,43.6 µM (active)
c1ccc(-c2ccccn2)nc1,3.43%,–
Cc1[nH]c(C)c(Cl)c(=O)c1Cl,"-5.28% [at 15.8 µM, hits give high values]",–

SMILES,activity change,Potency
ClCCOCCOCCCl,-17.2%,–
CCOC(=O)C(O)c1ccccc1 (stereo not given),"-2.87% [at 35.3 µM, hits give high values]",–
COc1ccc(S(=O)(=O)N2C(=O)[C@@](c3ccccc3OC)(N3C[C@H](O)C[C@H]3C(=O)N(C)C)c3cc(Cl)ccc32)c(OC)c1,-4.09%,–
CCN(CC)CCOC(=O)C(c1ccccc1)C1CCCCC1 (stereo not given),–,23.9 µM (active)
CC(=O)[O][Al][O]C(C)=O,-2.75%,–
O=C(OCCCCCCOC(=O)c1ccccc1)c1ccccc1,14.2%,–
C/C(=C(\CCOP(=O)(O)O)SC(=O)c1ccccc1)N(C=O)Cc1cnc(C)nc1N,"-4.36% [at 6.97 µM, hits give high values]",–
Brc1c2ccccc2cc2ccccc12,10.3%,–
CCCCO,-0.154%,–
CCOc1ccc(N=Nc2ccc(/C=C/c3ccc(N=Nc4ccc(OCC)cc4)cc3S(=O)(=O)O)c(S(=O)(=O)O)c2)cc1,-34.7%,–
C=C(C)C(=O)OCCOCC,5.63%,–
CCO[C@H](Cc1ccc(OCCc2ccc(OS(C)(=O)=O)cc2)cc1)C(=O)O,"-8.48% [at 35.3 µM, hits give high values]",–
CC(C)(C)Cl,3.97%,–
CCN(CC)CCOC(=O)C(Cc1cccc2ccccc12)CC1CCCO1 (stereo not given),"25.9% [at 35.3 µM, hits give high values]",–
CCC(C)O (stereo not given),-2.48%,–
COc1cc(Cl)ccc1Oc1ccc(Cl)cc1Cl,-0.961%,–
O=C(Nc1ccccc1)c1ccccc1O,11%,–
Cc1cc(N)c2cc(NC(=O)Nc3ccc4nc(C)cc(N)c4c3)ccc2n1,"-36.2% [at 35.3 µM, hits give high values]",–
c1cc(CCCc2ccncc2)ccn1,-13.6%,–
C#C[C@]1(O)CC[C@H]2[C@@H]3CCc4cc(OC5CCCC5)ccc4[C@H]3CC[C@@]21C,"24.4% [at 35.3 µM, hits give high values]",–
